Compounds without any hit were thinned out: in the full panel of roughly 83,000, 20% have a hit.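 Growth was measured after 48 h exposure to one concentration of compound in 96-well plates. Values under 10 count as active.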 Unmarked numbers belong to inactive results. Active and inactive are the calls of the source.

The test system of one assay is UO-31 renal. The experiment in a line: NCI-60 one-dose screen, 48 h (100 = growth as untreated, 0 = no growth, -100 = all killed). As to conditions: 10 µM unless noted.
As to `CC(C)CNc1nc(N=[N+]=[N-])nc(NCC(C)C)n1`, the growth was 47.3% [100 µM].

Take `CCCCCCCSc1ncnc2[nH]ncc12`: the growth was 60.6%.

On to `COC(=O)[C@H](Cc1cn(C)cn1)NC(=O)[C@H](Cc1ccccc1)NC(=O)Nc1cc(C(F)(F)F)cc(C(F)(F)F)c1`, for which the growth is -93.4% [100 µM] (active).

`CC[N+](CCCCCCCCCC[N+](CC)(c1ccccn1)c1ccccn1)(c1ccccn1)c1ccccn1`: the growth was 26.4%.

With `CCCCCCC(CC#N)(CCC)CCCC` (stereo not given), the growth is 97.6%.

`O=C1NC(=O)/C(=C\c2ccco2)S1`: the growth was 67.5%.

`Cc1sc2nc3c4ccccc4c(NCCCN(C)C)nn3c(=O)c2c1C`: the growth was -91.9% (active).

Turning to `COc1ccc([N+](=O)[O-])c(S(=O)(=O)c2ccc(Cl)cc2)n1`, the growth was 51.7%.

As for `COc1ccc(NC(=O)c2ccccc2-c2ccccc2)c(C(N)=O)c1`, the growth was 40.1%.

As for `CCCCCc1c(C)[nH]c(/C=C2\N=C(c3ccc[nH]3)C=C2Oc2ccccc2)c1C`, the growth is -70.1% [100 µM] (active).

Take `COc1ccc(NC(=O)[C@@H]2C[C@H]2c2ccccc2)c(C(N)=O)c1`: the growth is 87.9%.

In the case of `COc1cc(-c2n[nH]nc2-c2ccccn2)cc(OC)c1OC`, the growth is 87.7%.

Consider `COC(=O)[C@H](Cc1cnc[nH]1)NC(=O)[C@@H](NC(=O)Nc1cc(C(F)(F)F)cc(C(F)(F)F)c1)C(C)C`, for which the growth is -21.7% [100 µM] (active).

With `O=C1C(=O)/C(=C/c2ccccc2)CCCCCC/C1=C/c1ccccc1`, the growth is 30.9%.

In the case of `O=C(Nc1ccc(Cl)cc1)Nc1nc2ccc(OC(F)(F)F)cc2o1`, the growth was 87.9%.

Consider `COc1ccc(N2CCN(CC(=O)N3CCN(c4nnc(-c5ccccc5)c(-c5ccccc5)n4)CC3)CC2)cc1`, for which the growth was 24.9%.

With `CCCCCCCCCCCCCCCCNC(=O)Nc1ccc2ccccc2c1`, the growth was 104%.

For the compound `FCc1ncc(-c2ccc(C(F)(F)F)cc2)c(NC2CCCCCC2)n1`, the growth is 11.1% [100 µM].

For `O=Cc1ncc(-c2ccc(C(F)(F)F)cc2)c(NC2CCCCCC2)n1`, the growth was -90.8% [100 µM] (active).

Take `COC(=O)[C@H](Cc1cn(C)cn1)NC(=O)[C@@H](NC(=O)Nc1cc(C(F)(F)F)cc(C(F)(F)F)c1)C(C)C`: the growth was -94.9% [100 µM] (active).

As for `CSc1nc(-c2ccc(O)cc2O)c2c(=O)[nH]c(Nc3ccc(S(=O)(=O)Nc4nc(C)cc(C)n4)cc3)nc2n1`, the growth is 112%.

As to `CC(C)OP(=O)(OC(C)C)c1ncc(-c2ccc(C(F)(F)F)cc2)c(NC2CCCCCC2)n1`, the growth was -91.5% [33.3 µM] (active).

In the case of `NS(=O)(=O)c1ccc(-n2nc(-c3ccc(Br)cc3)ccc2=O)cc1`, the growth was 89.2% [100 µM].

`CC1CC=CCC1C1OCC(C)(C)CO1` (stereo not given): the growth was 97.7%.

On to `N[C@H](CS)C(=O)O`, for which the growth is 92.4%.

Regarding `CCCCCc1c(C)[nH]c(/C=C2\N=C(c3ccc[nH]3)C=C2Oc2ccc(Cl)cc2)c1C`, the growth was -53% [100 µM] (active).

Consider `[N-]=[N+]=NCc1ncc(-c2ccc(C(F)(F)F)cc2)c(NC2CCCCCC2)n1`, for which the growth is 50% [50 µM].

As to `COc1ccc(-c2nnc3c4[nH]cnc4ncn23)c(OC)c1`, the growth was 23.3%.

For `C1CCC(C(CC2CCCCN2)C2CCCCC2)CC1` (stereo not given), the growth was 11.9%.

Take `CCOC(=O)c1sc(NC(=O)COc2cccc(/C=C3\Cc4ccc(Cl)cc4C3=O)c2)nc1C`: the growth is -17.4% (active).

Regarding `CCCCCCCC[Si](OCC)(OCC)OCC`, the growth was 81.1%.

In the case of `CCOc1cc(CCNS(=O)(=O)c2ccc(C)cc2)c(C(C)=O)cc1OCC`, the growth is -69.9% [100 µM] (active).

`CC(=O)c1ccc(NS(=O)(=O)c2ccc([N+](=O)[O-])cc2)cc1`: the growth is 77.8%.

As for `COC(=O)[C@H](CCCCNC(=O)OCc1ccccc1)NC(=O)[C@@H](NC(=O)Nc1cc(C(F)(F)F)cc(C(F)(F)F)c1)C(C)C`, the growth was -88.6% [100 µM] (active).

Consider `O=C(/C=C/c1c(-c2ccccc2)[nH]c2ccccc12)S(=O)(=O)c1ccccc1`, for which the growth is 31%.

`CCOC(=O)C(C(=O)OCC)C1CCCCC1`: the growth is 91.8%.

On to `CNc1nc(NC2CCCC2)nc(Sc2ccc(OC)cc2)n1`, for which the growth was 12.8% [100 µM].

Turning to `O=c1sc2ncnc3ncn1c32`, the growth was 52.6%.

Take `Cc1nn2c(/C=C3/C(=O)Nc4cc(Cl)ccc43)c(-c3ccccc3)nc2s1`: the growth is -72.3% (active).

Take `Nc1nc2c(nnn2Cc2ccc(Cl)c(Cl)c2)c(=O)[nH]1`: the growth is 69.2%.

Another assay has as its system TK-10 renal. The assay is described as above. As to conditions: 10 µM unless noted.
On to `CC(C)CNc1nc(N=[N+]=[N-])nc(NCC(C)C)n1`, for which the growth was 77.5% [100 µM].

For the compound `CCCCCCCSc1ncnc2[nH]ncc12`, the growth is 81.1%.

For `COC(=O)[C@H](Cc1cn(C)cn1)NC(=O)[C@H](Cc1ccccc1)NC(=O)Nc1cc(C(F)(F)F)cc(C(F)(F)F)c1`, the growth was -97.9% [100 µM] (active).

Take `CC[N+](CCCCCCCCCC[N+](CC)(c1ccccn1)c1ccccn1)(c1ccccn1)c1ccccn1`: the growth is -3% (active).

With `CCCCCCC(CC#N)(CCC)CCCC` (stereo not given), the growth was 102%.

For the compound `O=C1NC(=O)/C(=C\c2ccco2)S1`, the growth was 102%.

Turning to `Cc1sc2nc3c4ccccc4c(NCCCN(C)C)nn3c(=O)c2c1C`, the growth is 78%.

Consider `COc1ccc([N+](=O)[O-])c(S(=O)(=O)c2ccc(Cl)cc2)n1`, for which the growth is 81.1%.

On to `COc1ccc(NC(=O)c2ccccc2-c2ccccc2)c(C(N)=O)c1`, for which the growth is 76.1%.

Regarding `CCCCCc1c(C)[nH]c(/C=C2\N=C(c3ccc[nH]3)C=C2Oc2ccccc2)c1C`, the growth is -62% [100 µM] (active).

Turning to `COc1ccc(NC(=O)[C@@H]2C[C@H]2c2ccccc2)c(C(N)=O)c1`, the growth is 96%.

With `COc1cc(-c2n[nH]nc2-c2ccccn2)cc(OC)c1OC`, the growth is 151%.

On to `COC(=O)[C@H](Cc1cnc[nH]1)NC(=O)[C@@H](NC(=O)Nc1cc(C(F)(F)F)cc(C(F)(F)F)c1)C(C)C`, for which the growth was -95% [100 µM] (active).

For the compound `O=C1C(=O)/C(=C/c2ccccc2)CCCCCC/C1=C/c1ccccc1`, the growth was 115%.

As to `O=C(Nc1ccc(Cl)cc1)Nc1nc2ccc(OC(F)(F)F)cc2o1`, the growth was 92.9%.

Turning to `COc1ccc(N2CCN(CC(=O)N3CCN(c4nnc(-c5ccccc5)c(-c5ccccc5)n4)CC3)CC2)cc1`, the growth is 64.7%.

As to `CCCCCCCCCCCCCCCCNC(=O)Nc1ccc2ccccc2c1`, the growth was 110%.

Take `FCc1ncc(-c2ccc(C(F)(F)F)cc2)c(NC2CCCCCC2)n1`: the growth was 38% [100 µM].

For `O=Cc1ncc(-c2ccc(C(F)(F)F)cc2)c(NC2CCCCCC2)n1`, the growth was -94.9% [100 µM] (active).

As for `COC(=O)[C@H](Cc1cn(C)cn1)NC(=O)[C@@H](NC(=O)Nc1cc(C(F)(F)F)cc(C(F)(F)F)c1)C(C)C`, the growth was -98.7% [100 µM] (active).

For the compound `CSc1nc(-c2ccc(O)cc2O)c2c(=O)[nH]c(Nc3ccc(S(=O)(=O)Nc4nc(C)cc(C)n4)cc3)nc2n1`, the growth was 123%.

Consider `CC(C)OP(=O)(OC(C)C)c1ncc(-c2ccc(C(F)(F)F)cc2)c(NC2CCCCCC2)n1`, for which the growth was 1.08% [33.3 µM] (active).

As for `NS(=O)(=O)c1ccc(-n2nc(-c3ccc(Br)cc3)ccc2=O)cc1`, the growth is 22.2% [100 µM].

For `CC1CC=CCC1C1OCC(C)(C)CO1` (stereo not given), the growth was 111%.

As to `N[C@H](CS)C(=O)O`, the growth was 97.3%.

For the compound `CCCCCc1c(C)[nH]c(/C=C2\N=C(c3ccc[nH]3)C=C2Oc2ccc(Cl)cc2)c1C`, the growth is -6.56% [100 µM] (active).

For the compound `[N-]=[N+]=NCc1ncc(-c2ccc(C(F)(F)F)cc2)c(NC2CCCCCC2)n1`, the growth is 112% [50 µM].

In the case of `COc1ccc(-c2nnc3c4[nH]cnc4ncn23)c(OC)c1`, the growth is 10.8%.

Turning to `C1CCC(C(CC2CCCCN2)C2CCCCC2)CC1` (stereo not given), the growth was 21.2%.

Consider `CCOC(=O)c1sc(NC(=O)COc2cccc(/C=C3\Cc4ccc(Cl)cc4C3=O)c2)nc1C`, for which the growth is 145%.

As for `CCCCCCCC[Si](OCC)(OCC)OCC`, the growth was 90.8%.

With `CCOc1cc(CCNS(=O)(=O)c2ccc(C)cc2)c(C(C)=O)cc1OCC`, the growth was 84.6% [100 µM].

Turning to `CC(=O)c1ccc(NS(=O)(=O)c2ccc([N+](=O)[O-])cc2)cc1`, the growth was 100%.

As to `COC(=O)[C@H](CCCCNC(=O)OCc1ccccc1)NC(=O)[C@@H](NC(=O)Nc1cc(C(F)(F)F)cc(C(F)(F)F)c1)C(C)C`, the growth is -44% [100 µM] (active).

Consider `O=C(/C=C/c1c(-c2ccccc2)[nH]c2ccccc12)S(=O)(=O)c1ccccc1`, for which the growth is 121%.

With `CCOC(=O)C(C(=O)OCC)C1CCCCC1`, the growth was 101%.

On to `CNc1nc(NC2CCCC2)nc(Sc2ccc(OC)cc2)n1`, for which the growth is 42.1% [100 µM].

Consider `O=c1sc2ncnc3ncn1c32`, for which the growth is 26.9%.

On to `Cc1nn2c(/C=C3/C(=O)Nc4cc(Cl)ccc43)c(-c3ccccc3)nc2s1`, for which the growth is -55.3% (active).

As to `Nc1nc2c(nnn2Cc2ccc(Cl)c(Cl)c2)c(=O)[nH]1`, the growth was 103%.

The values above are taken from PubChem BioAssay (NCI).
